RORg inh: qHTS for inhibitors of ROR gamma transcriptional activity. Nuclear receptor ROR-gamma (Mus musculus), P51450. Drosophila S2 Gal4-RORgamma UAS-luciferase reporter, 20 h. Potency, µM (titrated, usually from 53.6 µM), for inactives: at the highest dose activity change, negative = inhibition, usual class: inhibitors. 310,000 compounds, 5.4% hits; further: nearly all actives have a fitted effect of over 60% in size
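In this cell-based reporter format, copper sulfate (700 uM final) drives Gal4–ROR gamma fusion expression from a metallothionein promoter in Drosophila Schneider cells; compounds preincubated 1 hr, reporter read after 20 hr at ambient temperature.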
ELG1 DNA repair: qHTS screen for small molecules that inhibit ELG1-dependent DNA repair in human embryonic kidney (HEK293T) cells expressing luciferase-tagged ELG1 | Potency, µM (titrated, usually from 46.1 µM), without a hit: top-dose activity change, negative = inhibition, hits mostly inhibitors | HEK293T ELG1-luciferase reporter, luminescence, 16 h; DNA damage induced by 5-fluorouridine | AID 504467, 2011 | 330,000 compounds, 2.3% hits; further: nearly all actives have a fitted effect of over 55% in size
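Overnight (16 hr) co-exposure of 2,000 cells/well to 5-fluorouridine and compound at 37 °C preceded detection. Luciferase was quantified via ONE-Glo luminescence; loss of signal denotes inhibition.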
DT40 TDP1 CPT: qHTS for Inhibitors of human tyrosyl-DNA phosphodiesterase 1 (TDP1): qHTS in cells in presence of CPT; Potency, µM (titrated, usually from 46.2 µM), without a hit: at the top dose activity change, negative = growth inhibition, usual class: inhibitors; 420,000 compounds, 12% hits; chicken DT40 Tdp1-/-;hTDP1 cells + 20 nM CPT, ATP luminescence, 48 h; further: nearly all actives have a fitted effect of over 55% in size
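Cell growth measured by CellTiter-Glo luminescence after a minimum 48 h, 37 C compound exposure with 20 nM CPT in Tdp1-knockout DT40 cells stably expressing hTDP1, seeded 400/well; qHTS titration format.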
TDP1 cell noCPT: qHTS for Inhibitors of human tyrosyl-DNA phosphodiesterase 1 (TDP1): qHTS in cells in absence of CPT; DT40 Tdp1-/- hTDP1 cells, no CPT, ATP luminescence, 48 h; 420,000 compounds, 15% hits; Potency, µM (top dose mostly 46.2 µM), without a hit: top-dose activity change, negative = growth inhibition, usual class: inhibitors; further: nearly all actives have a fitted effect of over 55% in size
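Seeded 400 DT40-hTDP1 cells/well (vehicle DMSO, no 20 nM CPT); pinned compounds; ≥48 hr at 37 °C; CellTiter-Glo luminescence as viability measure.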
12-LOX inh: Primary qHTS assay for inhibitors of human arachidonate 12S-lipoxygenase (ALOX12): Round 2; Polyunsaturated fatty acid lipoxygenase ALOX12 (Homo sapiens), P18054; purified 12hLO, xylenol orange hydroperoxide absorbance; Potency, µM (top dose mostly 108 µM), inactives show at the highest dose activity change, negative = inhibition, actives largely listed as inhibitors; 580,000 compounds, 1.1% hits
Target sequence (P18054 whole entry, looked up): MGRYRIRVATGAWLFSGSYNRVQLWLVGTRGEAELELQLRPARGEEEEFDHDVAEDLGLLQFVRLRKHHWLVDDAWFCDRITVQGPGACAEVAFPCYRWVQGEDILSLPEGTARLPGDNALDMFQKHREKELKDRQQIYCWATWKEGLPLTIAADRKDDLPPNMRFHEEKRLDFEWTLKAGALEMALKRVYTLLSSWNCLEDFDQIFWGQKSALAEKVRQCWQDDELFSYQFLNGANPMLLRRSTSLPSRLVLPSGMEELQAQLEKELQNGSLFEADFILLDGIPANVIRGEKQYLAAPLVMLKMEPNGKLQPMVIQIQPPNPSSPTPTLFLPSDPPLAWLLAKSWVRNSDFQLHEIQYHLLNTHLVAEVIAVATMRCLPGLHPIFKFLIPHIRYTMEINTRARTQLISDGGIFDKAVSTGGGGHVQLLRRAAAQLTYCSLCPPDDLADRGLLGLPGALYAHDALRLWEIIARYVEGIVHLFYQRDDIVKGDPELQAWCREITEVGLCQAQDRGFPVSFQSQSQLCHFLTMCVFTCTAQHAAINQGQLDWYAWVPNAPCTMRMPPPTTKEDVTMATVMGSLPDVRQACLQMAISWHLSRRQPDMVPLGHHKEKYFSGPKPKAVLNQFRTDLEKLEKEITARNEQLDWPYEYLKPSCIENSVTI
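Hydroperoxide product was detected by ferrous iron/xylenol orange as the 573 to 405 nm absorbance ratio. Arachidonic acid at 40 uM (final) was turned over for 30 min at room temperature by 150 nM human 12hLO, pH 7.0 Hepes buffer, after 15 min compound preincubation.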
Gal4-VP16 FLuc: VP16 counterscreen qHTS for inhibitors of ROR gamma transcriptional activity; Drosophila S2 Gal4-VP16 UAS-luciferase, luminescence, 20 h; Potency, µM (titrated, usually from 53.6 µM), for inactives: top-dose activity, negative = inhibition, hits mostly inhibitors; 310,000 compounds, 3.5% hits; AID 2546, 2010;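 further: Gal4-VP16 expression switched on by copper sulfate through the metallothionein promoter; nearly all actives have a fitted effect of over 50% in size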
ELG1 FLuc counter: qHTS screen for small molecules that inhibit ELG1-dependent DNA repair: Hit Confirmation in Cell-Based Luciferin Assay | shares compounds with ELG1 DNA repair | cell-free firefly luciferase luminescence counter-screen, ViewLux | AID 624247, 2012 | Potency, µM (top dose mostly 46.1 µM), without a hit: at the highest dose activity change, negative = inhibition, most hits filed as inhibitors | 350 compounds, 3% hits
ELG1-Luc inh: HTS assay for small molecules that inhibit ELG1-dependent DNA repair in human embryonic kidney (HEK293T) cells expressing luciferase-tagged ELG1: Hit Confirmation. shares compounds with ELG1 DNA repair. HEK293T ELG1-luciferase levels, luminescence; cells co-treated with 5-fluorouridine. Potency, µM (titrated, usually from 46.1 µM), without a hit: at the top dose activity change, negative = inhibition, actives largely listed as inhibitors. 670 compounds, 68% hits. AID 624248, 2012; further: nearly all actives have a fitted effect of over 55% in size
ELG1 MMS Luc: inhibits ELG1-dependent repair under MMS stimulation in HEK293T cells. HEK293T luciferase-tagged ELG1 level, MMS stimulated. Potency, µM (top dose mostly 46.1 µM), without a hit: at the highest dose activity change, negative = inhibition, usual class: inhibitors. 670 compounds, 53% hits. shares compounds with ELG1 DNA repair; further: nearly all actives have a fitted effect of over 60% in size
ELG1 5FU viab: qHTS screen for small molecules that inhibit ELG1-dependent DNA repair: Hit Confirmation with 5FU Viability; shares compounds with ELG1 DNA repair; cell viability with 5-FU, ELG1-dependent repair; Potency, µM (top dose mostly 46.1 µM), for inactives: at the highest dose activity change, negative = viability loss, hits mostly cytotoxic; 670 tested, under 10 active;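 further: ELG1-luc HEK293T cells cotreated with 5-fluorouridine at 10 µM final; viability measured 16 h after compound addition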
ELG1 MMS viab: qHTS screen for small molecules that inhibit ELG1-dependent DNA repair: Hit Confirmation with MMS Viability; 670 compounds, 33% hits; shares compounds with ELG1 DNA repair; Potency, µM (titrated, usually from 46.1 µM), without a hit: at the highest dose activity change, negative = viability loss, usual class: cytotoxic; Cell viability with MMS, ELG1-dependent DNA repair; AID 624251, 2012;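 further: ELG1-luc HEK293T cells co-treated with 10 µM MMS; viability read 16 h after compound addition; nearly all actives have a fitted effect of over 60% in size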
ELG1 unstim viab: qHTS screen for small molecules that inhibit ELG1-dependent DNA repair: Hit Confirmation with Unstimulated Viability Assay. 900 compounds, 8% hits. shares compounds with ELG1 DNA repair. Potency, µM (doses to about 45.9 µM), without a hit: at the top dose activity change, negative = loss of viability, most hits filed as cytotoxic. cell viability counter-screen, unstimulated, luminescence;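 further: compound exposure lasted 16 hours before reading; nearly all actives have a fitted effect of over 55% in size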
FLuc biochem: qHTS screen for small molecules that inhibit ELG1-dependent DNA repair: Hit Confirmation in Biochemical Luciferin Assay; shares compounds with ELG1 DNA repair; purified firefly luciferase, luminescence counter-screen; Potency, µM (highest dose often 57.5 µM), for inactives: at the top dose activity, negative = inhibition, actives largely listed as inhibitors; 350 compounds, 10% hits; AID 624253, 2012
Numbers without * were called inactive; [ ] = remark or other dose. A selection: hits, their analogues and other compounds. The true share with any hit is near 15%. The call rests on the fitted dose curve; in most records, active means well fitted curve in the direction sought with a large enough effect; inconclusive means small, poorly fitted or top-dose-only effect, or another doubt; inactive means no such curve, though single readings can be large; an effect the other way counts as inactive or inconclusive. On the % scale 0 is the no-effect control and ±100 the full control effect; potency means the concentration at half of the fitted maximal effect.

Screening CCS(=O)(=O)Nc1cccc(C(=O)CC2(O)C(=O)Nc3ccccc32)c1 (stereo not drawn) returned RORg inh -1.4%, ELG1 DNA repair -0.5%, DT40 TDP1 CPT -10.3%, TDP1 cell noCPT -25.9%, 12-LOX inh 0.0% and Gal4-VP16 FLuc -6.9%.
Screening CC(C)c1nc2sc3c(NCc4ccco4)ncnc3c2c2c1COC(C)(C)C2 returned RORg inh 36.4%, ELG1 DNA repair inconclusive, DT40 TDP1 CPT 18.4µM*, TDP1 cell noCPT 23.1µM*, 12-LOX inh 8.8%, Gal4-VP16 FLuc -6.4%, ELG1 FLuc counter 20.8%, ELG1-Luc inh 11.2µM*, ELG1 MMS Luc 13.5%, ELG1 5FU viab inconclusive, ELG1 MMS viab -2.1%, ELG1 unstim viab inconclusive and FLuc biochem -3.0%.
Screening O=C(c1ccc(-c2cc3ccccc3oc2=O)cc1)N1CCN(c2ccc(Cl)cc2[N+](=O)[O-])CC1 returned RORg inh 75.5%, ELG1 DNA repair 4.61µM*, DT40 TDP1 CPT inconclusive, TDP1 cell noCPT inconclusive, 12-LOX inh -6.3%, Gal4-VP16 FLuc -11.1%, ELG1-Luc inh 4.99µM*, ELG1 MMS Luc -7.0%, ELG1 5FU viab inconclusive, ELG1 MMS viab inconclusive and ELG1 unstim viab inconclusive.
For CN1/C(=C\C(=O)CSc2nncn2C)C(C)(C)c2ccccc21 the results were RORg inh 9.5%, ELG1 DNA repair 4.8%, DT40 TDP1 CPT 17.3%, TDP1 cell noCPT -4.9%, 12-LOX inh -25.7% and Gal4-VP16 FLuc -7.1%.
`O=C(O)c1cccc(NC(=O)c2cccc(S(=O)(=O)N3CCCCC3)c2)c1` gave RORg inh -8.5%, ELG1 DNA repair inconclusive, DT40 TDP1 CPT 7.0%, TDP1 cell noCPT -7.6%, 12-LOX inh -0.3% and Gal4-VP16 FLuc 2.0%.
For COc1ccc(-c2cc(=O)oc3c(C)c(OC(=O)c4cccs4)ccc23)cc1 the results were RORg inh -4.4%, ELG1 DNA repair 4.11µM*, DT40 TDP1 CPT 3.66µM*, TDP1 cell noCPT inconclusive, 12-LOX inh -4.1%, Gal4-VP16 FLuc 3.2%, ELG1-Luc inh 4.45µM*, ELG1 MMS Luc inconclusive, ELG1 5FU viab -4.1%, ELG1 MMS viab -2.4% and ELG1 unstim viab -6.4%.
CCOC(=O)c1cnc(-n2nc(C)cc2C)nc1Nc1ccc(O)cc1 was read as RORg inh -40.5%, ELG1 DNA repair 4.11µM*, DT40 TDP1 CPT 2.31µM*, TDP1 cell noCPT 2.91µM*, 12-LOX inh inconclusive, Gal4-VP16 FLuc -3.8%, ELG1-Luc inh 3.53µM*, ELG1 MMS Luc 2.5µM*, ELG1 5FU viab -2.6%, ELG1 MMS viab 2.81µM* and ELG1 unstim viab inconclusive.
Screening COc1ccc(CC(=O)N2Cc3ccccc3CC3(CCN(C)CC3)C2)cc1 returned 12-LOX inh 10.6%[6.33 µM].
O=C(c1ccc(Cl)cc1)N1CCC(n2cc[nH]c2=O)CC1 was read as 12-LOX inh 8.5%[6.33 µM].
For CSc1ccc(C(=O)c2[nH]c(=O)[nH]c2C)cc1 the results were RORg inh 4.6%, ELG1 DNA repair inconclusive, DT40 TDP1 CPT -10.2%, TDP1 cell noCPT -6.9%, 12-LOX inh -18.3%, Gal4-VP16 FLuc -1.1%, ELG1 FLuc counter 171.1%, ELG1 unstim viab inconclusive and FLuc biochem inconclusive.
O=Cc1cccn1-c1cccc(Br)c1 was read as 12-LOX inh 10.1%.
For COc1ccc(CN2C(=O)c3ccccc3C2=O)cc1 the results were RORg inh -28.9%, ELG1 DNA repair -2.0%, DT40 TDP1 CPT 21.7%, TDP1 cell noCPT -1.4%, 12-LOX inh -14.6% and Gal4-VP16 FLuc inconclusive.
Screening CCCN(CC1CC1)c1oc(-c2ccc(F)cc2)nc1C#N returned 12-LOX inh -13.9%.
`Cc1cc(C)n(CCC(=O)N[C@@H]2CN(Cc3ccncc3)C[C@H]2CN(C)C)n1` gave 12-LOX inh 74.6%.
Screening COc1cc(/C=N/NC(=O)c2ccc(CN3c4cccc5cccc(c45)S3(=O)=O)cc2)cc(OC)c1O returned RORg inh 4.5%, ELG1 DNA repair 3.26µM*, DT40 TDP1 CPT inconclusive, TDP1 cell noCPT 16.4µM*, 12-LOX inh -5.6%, Gal4-VP16 FLuc -1.5%, ELG1-Luc inh 3.53µM*, ELG1 MMS Luc 22.3µM*, ELG1 5FU viab inconclusive, ELG1 MMS viab 25µM* and ELG1 unstim viab inconclusive.

Assay outcomes as filed in PubChem.
